# Data: PubChem BioAssay AID710 (SRMLSC, 2007)
# Hit rate of the full screen: of about 98,000 compounds, about 150 (0.15%) were called active. Many of the other results were omitted from the sample, so actives are more common in it than they were. Values without a mark were called inactive.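 How the source made its calls: active means growth inhibition above about 50% at one test dose (limit read from the data); inactive means the rest.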
# Assay: growth inhibitors of wild-type E. coli, primary screen, strain BW25113, expanded library, OD600 (AID 710);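 further: growth measured after 20 h incubation at 37 °C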
# Conditions: OD600 absorbance, at 100 µM, stronger effect = higher value
row,SMILES,growth inhibition
1,CC(C)C(=O)Nc1cccc(NC(=S)NC(=O)C(c2ccccc2)c2ccccc2)c1,-13%
2,CNC(=O)c1c(NC(NC(=O)c2ccco2)C(=O)c2ccc(Cl)cc2)sc2c1CCCC2 (stereo unspecified),-6%
3,COC(=O)COc1ccc(S(=O)(=O)Nc2ccc(NC(C)=O)cc2)cc1,0%
4,OC(COc1ccc2c(c1)CCC2)CN1CCN(c2cccc(Cl)c2)CC1 (stereo unspecified),0%
5,COc1ccccc1CSc1nc2ccccc2[nH]1,8%
6,CCOC(=O)c1nn(-c2cccc(C)c2)cc1C(=O)c1ccccc1,5%
7,CCN(CC)C(=O)CSC1c2ccccc2C(=O)N1c1ccccc1 (stereo unspecified),1%
8,O=C(NC1(C(F)(F)F)NC(=O)N(Cc2cccnc2)C1=O)c1ccccc1Cl (stereo unspecified),-1%
9,Cc1nnc(SCC(=O)NC2CCCC2)s1,-2%
10,Cc1ccc(-n2nc3ccc(NC(=O)/C=C/c4ccco4)cc3n2)cc1C,-1%
11,CCOc1ccc(N=C2NC(=O)S/C2=C\c2ccc(O)cc2)cc1,-8%
12,CC(C)(C)c1ccc(OC2=CS(=O)(=O)c3ccccc32)cc1,-3%
13,Cn1sc(NC(=O)c2ccccc2)nc1=O,-5%
14,Cc1cccc(NC(=O)CSc2nc3c(c(=O)[nH]2)CCCC3)c1C,3%
15,O=C(CN(c1ccccc1)S(=O)(=O)c1ccc(Cl)cc1)Nc1ccccc1C(=O)N1CCCC1,-17%
16,CCCCc1nc(NCCN)c(C#N)c2c1CSC(C)(C)C2,33%
17,CC1(C)Cc2nc3sc4c(SCC(=O)NC(c5ccccc5)c5ccccc5)ncnc4c3cc2CO1,-10%
18,Cc1ccc(Oc2ccc3c(c2)C(=O)N(c2cccc4cccnc24)C3=O)cc1,3%
19,CCCN(Cc1cc2cccc(C)c2[nH]c1=O)S(C)(=O)=O,2%
20,Cc1cc(C)cc(OCC(=O)Nc2nc3ccc([N+](=O)[O-])cc3s2)c1,-14%
21,Cc1cccn2c(=O)c(/C=C(\C#N)S(=O)(=O)c3ccc(Cl)cc3)c(N3CCC(C(N)=O)CC3)nc12,0%
22,COc1ccccc1N(C)S(=O)(=O)c1ccc(C(=O)N2CCC(C(N)=O)CC2)cc1,3%
23,O=c1c2ccccc2c(-c2ccc(Br)cc2)nn1Cc1ccccc1,-14%
24,CCCCNC(=O)C1CCCN(S(=O)(=O)c2ccc(S(=O)(=O)NCC(C)C)cc2)C1 (stereo unspecified),-1%
25,CC(CN1CCOCC1)c1ccccc1 (stereo unspecified),4%
26,OCCNc1nc2ccccc2[nH]1,2%

row,SMILES,growth inhibition
1,CN(C)c1nc(N)nc(CSc2ccccn2)n1,-1%
2,Cc1ccc(NC(=S)NC(=O)c2ccc(-c3ccccc3)cc2)c(C)c1,-9%
3,CNC(=S)NNC(=O)c1sccc1OCc1ccccc1,-7%
4,CC(C)(C)Cc1nnc(NC(=O)c2cc(-c3ccccc3)nc3ccccc23)s1,-12%
5,COC(=O)CNS(=O)(=O)c1ccc(Cc2ccc(S(=O)(=O)NCC(=O)OC)cc2)cc1,50% (active)
6,COC(=O)CNC(c1ccccc1Cl)c1cc(Br)ccc1NC(=O)CCN1CCOCC1 (stereo unspecified),-3%
7,CCOC(=O)c1cc2c(ccn2C)n1CC(=O)N1CCC(C)CC1,-6%
8,Cc1ccc(C(=O)N2CCN(C(=O)N3CCOCC3)CC2)cc1,0%
9,Cc1ccc(CNC(=O)C2CC(c3ccccc3[N+](=O)[O-])=NO2)o1 (stereo unspecified),0%
10,CCOc1ccccc1C(=O)NCCCn1ccnc1,10%
11,COc1cccc(N(CC(=O)NCCSc2ccccn2)S(C)(=O)=O)c1,-2%
12,Brc1ccc(OCCn2ccnc2)cc1,55% (active)
13,S=C1SCN(CCN2CCOCC2)CN1Cc1ccccc1,50% (active)
14,Cc1ccc(-c2nnc(-n3nnc4ccccc43)c3ccccc23)cc1,-7%
15,COc1cc(CNCc2cccs2)cc(Br)c1OC,5%
16,Cc1ccc(S(=O)(=O)N(C)C2(C)CCS(=O)(=O)C2)cc1 (stereo unspecified),4%
17,O=C(CSc1nnc(-c2cccs2)n1Cc1ccccc1)N1CCc2ccccc2C1,-18%
18,CC(=O)Nc1ccc(N2C(=O)CCC2=O)cc1C,0%
19,CC(=O)N1CCN(C(=O)Nc2cccc(C(F)(F)F)c2)CC1,17%
20,COc1ccc([N+](=O)[O-])cc1C1NN=C(c2cccc3ccccc23)S1 (stereo unspecified),3%
21,COC(=O)C(NC(=O)c1ccc(OC)cc1)(Nc1ncc(S(=O)(=O)c2ccc([N+](=O)[O-])cc2)s1)C(F)(F)F (stereo unspecified),-3%
22,CC(C)(C)c1cc2cccnc2n1Cc1ccccc1,9%
23,COc1ccc(-n2nc(C(=O)NCC(=O)Nc3cccc(C)n3)c3ccccc3c2=O)cc1,-15%
24,COc1cccc(NC(=O)c2nn(C34CC5CC(CC(C5)C3)C4)cc2[N+](=O)[O-])c1,-6%
25,O=C(NC(Nc1nc2ccc([N+](=O)[O-])cc2s1)(C(F)(F)F)C(F)(F)F)c1ccccc1,50% (active)
26,COc1ccc(/C=C2\CCCC3C2=NN(C(=O)c2scnc2C)C3c2ccc(OC)cc2)cc1 (stereo unspecified),-16%

row,SMILES,growth inhibition
1,CCN(CC)S(=O)(=O)c1ccc2c3c(cccc13)C(=O)S2,1%
2,CCN1CCN(c2ccc([N+](=O)[O-])cc2C(=O)c2ccc(Cl)cc2)CC1,8%
3,CCOc1cccc(SCc2noc(C(=O)NC(C)C)c2C(=O)O)c1,-4%
4,c1ccc2c(C[n+]3csc4ccccc43)cccc2c1,-14%
5,COc1cc(/C=C2\SC(=S)N(Nc3ncc(C(F)(F)F)cc3Cl)C2=O)cc(OC)c1OC,-7%
6,O=c1[nH]n(-c2cccc(Cl)c2)c2ncccc12,-6%
7,COc1ccc(-c2cn(-c3ccc(C)cc3)c(=O)n2CC(=O)Nc2ccc(OC)c(OC)c2)cc1,-4%
8,COc1ccccc1NC(=O)COc1ccc(C(=O)OCC(=O)N(C(C)C)C(C)C)cc1OC,-6%
9,Cc1nonc1NC(=O)c1ccccc1Br,-2%
10,Cc1cc(C)c2c(-n3cccc3)c(C(=O)NNS(=O)(=O)c3ccc(F)cc3)sc2n1,16%
11,N#C/C(=C1/CCCN1)c1ccccn1,3%
12,O=C(Nc1ccc2nc3n(c(=O)c2c1)CCCCC3)c1ccccc1Cl,-6%
13,CSc1ccc(CCNC(=O)C2CCN(c3nnc(-n4cccc4)s3)CC2)cc1,-3%
14,CSC1=N/C(=C\c2ccc3c(c2)OCO3)C(=O)S1,-11%
15,Cc1cc(OC(=O)c2c(Cl)cccc2Cl)nc(C)n1,5%
16,Cc1ccc(C)c(N2C(=O)CS/C2=N\NC(=O)c2ccccc2Cl)c1,1%
17,Cc1ccc(S(=O)(=O)N2CCC(C(=O)NCC3CCCO3)CC2)cc1 (stereo unspecified),-7%
18,Cc1cccc(NC(=O)N(Cc2cc3cc(C)cc(C)c3[nH]c2=O)CC2COCCO2)c1 (stereo unspecified),-1%
19,C=CCn1c(SCC(=O)/C(C#N)=C(\C)N)nc2sc(C)c(C)c2c1=O,-6%
20,O=C(/C=C/NNC(=O)c1cccc(Br)c1)c1ccccc1,-3%
21,CCN(CC)S(=O)(=O)c1ccc(N(C)Cc2ccc(C(F)(F)F)cc2)nc1,-2%
22,COc1ccc(C(C#N)Nc2ccc(C)cc2)cc1 (stereo unspecified),3%
23,Cc1cccc(NC(=O)C(C)N2C(=O)C3C4CC(C(Br)C4Br)C3C2=O)c1 (stereo unspecified),7%
24,COC(=O)C1=C(Nc2ccc(OC)cc2)C=C(C)C(C(=O)OC)C1c1ccc(C)cc1 (stereo unspecified),-13%
25,COc1ccc(-c2nn(C)c(=O)c3ccccc23)cc1NC(=O)COc1ccccc1,2%
26,C=CCn1c(-c2ccc3[nH]c(C)c(C)c3c2)n[nH]c1=S,2%

row,SMILES,growth inhibition
1,CC1(C)C2CCC1(C)C(OC(=O)CCn1ccnc1)C2 (stereo unspecified),6%
2,O=C(Nc1cccc(Cl)c1)Nc1nnc(-c2ccccc2)o1,2%
3,Cc1ccc(-c2nc3ccccc3[nH]2)cc1NC(=O)c1sc2ccccc2c1Cl,-18%
4,NC(N)=N/N=C/c1ccc(OCc2ccc(Cl)cc2Cl)cc1,97% (active)
5,C=CCOC(=O)C1=C(C)NC(C)=C(C(=O)OCC=C)C1c1cccs1,5%
6,CN1C2CCC1/C(=C\c1ccccc1Cl)C(=O)/C2=C\c1ccccc1Cl,-3%
7,O=C(CCN1C(=O)c2ccccc2C1=O)Nc1cccc(F)c1,0%
8,O=C(Nc1nnc(-c2ccc(Cl)cc2)o1)c1ccccc1Br,57% (active)
9,Cc1ccc(C(c2nnnn2CS(=O)(=O)c2ccc(C)cc2)N2CCC(C)CC2)cc1 (stereo unspecified),-1%
10,N#Cc1ccc(-c2ccc(Cl)cc2)nc1Oc1ccc(F)cc1,-7%
11,O=[N+]([O-])c1ccccc1OCCCCN1CCCCC1,8%
12,Cc1n[nH]c(=S)n1/N=C/c1ccc(Br)o1,-6%
13,CCOC(=O)c1nc(C)n(-c2ccc(Cl)cc2Cl)n1,8%
14,CC(C)Cn1cnc2c1c(=O)n(CC(O)c1ccccc1)c(=O)n2CC(C)C (stereo unspecified),8%
15,COC(=O)[C@@H](NC(=O)Nc1cc(Cl)ccc1C)C(C)C,2%
16,C=CCN(C(=O)Cn1ncc2c1-c1cc(C)ccc1OC2)c1ccccc1,5%
17,NC(=O)COc1ccc(/C=N/NC(=O)C2CCCN2S(=O)(=O)c2ccc(Cl)cc2)cc1 (stereo unspecified),6%
18,CN=C1S/C(=C\c2ccc(Sc3ccc(Cl)cc3)o2)C(=O)N1C,-20%
19,COc1ccc(C(C#N)Nc2ccccc2C)cc1 (stereo unspecified),5%
20,FC(F)(F)c1cccc(NC(=S)Nc2cccc(Cl)c2)c1,50% (active)
21,N=c1ccn(CC(=O)NC(N)=O)c2ccccc12,-4%
22,CCC(=O)NC(NCC1CCCO1)C(Cl)(Cl)Cl (stereo unspecified),3%
23,COc1ccc(/C(N)=N/OC(=O)Oc2ccccc2)cc1,-14%
